Results taken from PubChem BioAssay (NCI).
About 83,000 compounds went through this panel and 20% of them were active in at least one assay; those are over-represented in the sample as a whole.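 Note: values are percent growth. 100 is the growth of untreated cells, values between 100 and 0 indicate rising inhibition; between -100 and 0 indicates cell death.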 Unmarked numbers belong to inactive results. Calls of active or inactive are those of the source. Rule for the calls: active = growth percent below 10; inactive = the rest.

What was measured:
Experiment in all cases: NCI-60 one-dose screen, 48 h (100 = growth as untreated, 0 = no growth, -100 = all killed)
Details in all cases: 10 µM unless noted
[1] = test system: HCT-15 colon
[2] = test system: HT29 colon
[3] = test system: SNB-75 CNS
[4] = test system: SNB-19 CNS
[5] = test system: U251 CNS
[6] = test system: SK-MEL-5 melanoma
[7] = test system: UACC-62 melanoma
[8] = test system: LOX IMVI melanoma
[9] = test system: SK-MEL-28 melanoma
[10] = test system: SK-MEL-2 melanoma
[11] = test system: EKVX NSCLC
[12] = test system: SN12C renal
[13] = test system: UO-31 renal
[14] = test system: TK-10 renal
[15] = test system: CAKI-1 renal
[16] = test system: A498 renal
[17] = test system: CCRF-CEM leukemia
[18] = test system: MOLT-4 leukemia
[19] = test system: ACHN renal

Row | SMILES | growth [1] | growth [2] | growth [3] | growth [4] | growth [5] | growth [6] | growth [7] | growth [8] | growth [9] | growth [10] | growth [11] | growth [12] | growth [13] | growth [14] | growth [15] | growth [16] | growth [17] | growth [18] | growth [19]
1 | Cc1ccc2c(C(C[N+](=O)[O-])c3ccco3)c(-c3ccccc3)[nH]c2c1 (configuration not stated) | 19.5% | 5.24% (active) | -5.04% (active) | 38.5% | 25.8% | 35.6% | 35.1% | 23.5% | 60.3% | 9.58% (active) | 39.8% | 39.1% | 38.9% | 64.2% | 23.8% | 12.3% | 14.4% | 21% | –
2 | CN(C)C(=S)N=Nc1c(O)[nH]c2ccccc12 | 31.7% | 28.7% | 48.4% | 18.3% | 17% | 4.77% (active) | -16.9% (active) | 14% | 37.5% | -12.6% (active) | 14.8% | 25.1% | -19.1% (active) | 28.9% | – | 1.31% (active) | -11.6% (active) | -12.4% (active) | –
3 | O=C1/C(=C/c2ccc(Cl)cc2)SC(=S)N1CCc1ccc(O)cc1 | 99.7% | 117% | 71.4% | 98.9% | 101% | 97.1% | 78.5% | 65.1% | 101% | 99.7% | 93.8% | 80.2% | 54.6% | 80.5% | – | 87.6% | 23.1% | 54.3% | 99.1%
4 | COc1cc(C2CC(=O)c3ccccc3N2)cc(OC)c1OC (configuration not stated) | 102% | 77.8% | 94.7% | 97.1% | 88.5% | 99.5% | 94.1% | 104% | 107% | 74.3% | 103% | 92% | 92.4% | 105% | – | 83.7% | 95.5% | 97% | 102%
5 | COc1ccc(Nc2c3c4c(cccc4[nH]c2=O)C(=O)c2ccccc2-3)cc1 | -4.37% (active) | -32.1% (active) | 0.39% (active) | 25.8% | 3.3% (active) | -42.3% (active) | 38.3% | 23.9% | 71.1% | 40.2% | 42.3% | 40% | – | 28.6% | 11.7% | 23% | -0.546% (active) | 1.81% (active) | 24.2%
6 | Cn1cc(-c2nonc2-c2cn(C)c3ccc(F)cc23)c2cc(F)ccc21 | 30.8% | 12.3% | 53.8% | 60.1% | 45.2% | 51.4% | 50.6% | 57.9% | 69% | 30.5% | 67.9% | 61.6% | 68.6% | 85.9% | 42% | 54.2% | 33.6% | 29.1% | –
7 | CCCCC(=O)OCC1OC(n2cnc3c(=S)nc[nH]c32)C(OC(=O)CCCC)C1OC(=O)CCCC (configuration not stated) | 33.1% | 27% | 51% | 64.2% | 70.1% | 23.3% | 7.37% (active) | 12.1% | 85.7% | 46.2% | 31.3% | 27.4% | 35% | 14.9% | – | 24.8% | 28.4% | 15.3% | 17.2%
8 | COc1ccc2c(c1)c(-c1nonc1-c1cn(C)c3ccccc13)cn2C | 25.7% | 8.38% (active) | -6.82% (active) | 34.9% | 32.8% | 13.3% | 38% | 47.2% | 63.1% | 41.4% | 51.7% | 47.8% | – | 59.2% | 30.1% | 3.63% (active) | 25.7% | 30.2% | 48.6%
9 | Cn1c(NCCc2ccc(O)c(O)c2)nc2c1c(=O)n(Cc1ccc(Cl)c(Cl)c1)c(=O)n2C | 45.7% | 94.4% | 56.1% | 84.3% | 77.9% | 65.4% | 73.9% | 86.5% | 77.3% | 91.2% | 81.2% | 71.5% | 34% | 65.9% | – | 98.4% | 17.8% | 11.8% | 41.8%
10 | CCNc1ncnc2c1cnn2C1CCCO1 (configuration not stated) | 106% | 119% | 89.4% | 105% | 107% | 105% | 107% | 111% | 107% | 116% | 115% | 103% | 86% | 116% | 101% | – | 87.6% | 92.3% | 104%
11 | O=C(N(c1ccccc1)c1ccccc1)n1ccc2nc(Cl)nc(Cl)c21 | 45.1% | 24.6% | 38.3% | 58.5% | 59.6% | 64.9% | 51.9% | 72.1% | 80.4% | 58.6% | 63.3% | 53.8% | – | 73.7% | 53.4% | 81% | 16% | 37.1% | 65.2%
12 | O=[N+]([O-])c1ccccc1/C=N\NC(=S)N/N=C/c1ccccc1[N+](=O)[O-] | 35.8% | 21.5% | 72.4% | 69% | 62.7% | 59.1% | 55.5% | 43.4% | 78.2% | 56.6% | 70.5% | 86.3% | 27.4% | 46.8% | 42.2% | – | 82.7% | 37.8% | 78.8%
13 | NC(CSC(c1ccccc1)(c1ccccc1)c1ccc(Cl)cc1)C(=O)O (configuration not stated) | 19.3% | 2.26% (active) | 20.9% | 37.9% | 12.2% | 10.6% | 7.9% (active) | 36% | 33.4% | -9.63% (active) | 27.1% | 27.5% | 65% | 64.8% | – | 26.7% | 3.48% (active) | 6.35% (active) | 53%
14 | CCCc1cc(=O)n2c(C(=O)Nc3ccc(F)cc3)c(C(=O)Nc3ccc(F)cc3)sc2n1 | 83% [30 µM] | 53.8% [30 µM] | -15.9% [30 µM] (active) | 48.4% [30 µM] | 41.6% [30 µM] | 82.8% [30 µM] | 84% [30 µM] | 65.1% [30 µM] | 77.7% [30 µM] | 70.7% [30 µM] | 62.5% [30 µM] | 65.7% [30 µM] | – | 38.9% [30 µM] | 44.3% [30 µM] | 139% [30 µM] | 77.1% [30 µM] | 97.9% [30 µM] | 48.4% [30 µM]
15 | CCn1c(Cc2ccccc2Nc2c(Cl)cccc2Cl)nnc1SCC(=O)NN1C(=O)/C(=C/c2cc(OC)c(O)c(OC)c2)SC1=S | 50.4% | 25.5% | 2.65% (active) | 41.9% | 31.5% | 26.1% | 33.2% | 26.8% | 45.7% | 30.7% | 60.2% | 54.8% | 59.6% | 70% | – | 20.6% | 19.1% | 23.1% | 58.9%
16 | C#Cc1cccc(NC(=O)c2ccccc2NC(=O)C=C)c1 | 104% [8.25 µM] | 109% [8.25 µM] | 75% [8.25 µM] | 94.1% [8.25 µM] | 100% [8.25 µM] | 99.5% [8.25 µM] | 104% [8.25 µM] | 97.4% [8.25 µM] | 109% [8.25 µM] | 104% [8.25 µM] | 109% [8.25 µM] | 94% [8.25 µM] | 85.6% [8.25 µM] | 81.1% [8.25 µM] | – | 96.8% [8.25 µM] | 106% [8.25 µM] | 102% [8.25 µM] | 105% [8.25 µM]
